From PubChem BioAssay AID743402 (Broad Institute, 2014)
Among all 1,200 compounds or so, about 140 (12%) were called active.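 Rule for the calls: active = fitted curve falls past -35% activity change at a dose under twice the top valid dose, in every replicate test; inconclusive = replicate tests disagree on the call; inactive = the rest, including activity in the opposite direction.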 Not all results are given here.

Assay: restoration of mutant CFTR halide transport – FRT cells, YFP quenching, cherry-pick, dose response (AID 743402);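 note: compounds act as correctors raising surface CFTR-F508del before acute activation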
Conditions: FRT CFTR-F508del YFP iodide quenching, 24 h, channel opened with forskolin and a potentiator; series mostly up to 26 µM

Activity change, negative = more quenching (active), inactive:
NCC(=O)NNC(=O)OCC1c2ccccc2-c2ccccc21
COc1ccc(OC)c(-c2cc(-c3cccnc3)nc(N)c2C#N)c1
COc1cccc(N=Nc2ccc3cccnc3c2O)c1
O=C1NC(=Nc2ccc(O)cc2)S/C1=C/c1ccco1
COc1cc(/C=C2/SC(=Nc3ccc(O)cc3)NC2=O)cc(OC)c1O
CC(=O)c1ccc(Nc2cc(C)nc3c(C)cc(C)cc23)cc1
COc1ccc(Nc2nc(-c3sc(C)nc3C)cs2)cc1
COc1ccc(-c2ccc3c(c2)[C@H]2[C@H](CCN2S(=O)(=O)c2ccc(OC)cc2)[C@@H](CO)N3C)cc1
Cc1cccc(N2CCN(C(=O)c3c(-c4ccccc4)noc3C)CC2)c1C
C[C@@H]1CN([C@@H](C)CO)C(=O)c2cc(NS(=O)(=O)c3ccc(Cl)cc3)ccc2O[C@@H]1CN(C)Cc1ccc(C(F)(F)F)cc1
Nc1[nH]c(C(=O)c2ccccc2)c(-c2ccccc2C(F)(F)F)c1C(=O)NCCc1c[nH]c2ccccc12
Cc1cc(C)c2nc(Cl)c(CN(Cc3ccco3)C(=O)Nc3ccccc3C)cc2c1
COc1ccc(-c2ccnc(-c3ccc(O)cc3)n2)cc1
O=C(c1ccc(Br)cc1)c1cc([N+](=O)[O-])ccc1N1CCOCC1
COc1ccc([N+](=O)[O-])cc1Nc1c2ccccc2nc2ccccc12
COC(=O)/C=C/c1ccccc1S(=O)(=O)N(Cc1ccccc1)Cc1ccco1
NS(=O)(=O)c1ccc(S(=O)(=O)N(CCc2ccccc2)Cc2ccccn2)cc1
CCN1CCN(c2cc(C)c3cc(NC(=O)c4ccc(OC)c(OC)c4)ccc3n2)CC1
N=C1/C(=C/c2cccn2CCOc2ccccc2)C(=O)N=C2SC=C(c3ccccc3)N12
O=C1C=C(NCCc2cc(Br)c(O)c(Br)c2)C(=O)c2ncccc21
Nc1c(C(=O)c2ccco2)oc2ccccc12
Nc1ccn(C2OC(CO)C(O)C2O)c(=O)n1 (stereo unspecified)
O=C(CCCl)Nc1nc2c(s1)CCc1ccccc1-2
C[C@H]1CN([C@@H](C)CO)S(=O)(=O)c2ccc(C#CC3CCCCC3)cc2O[C@H]1CN(C)Cc1cccnc1
CCOC(=O)c1ccc(N2CCOCC2)c(NC(=O)c2c(-c3ccccc3)noc2C)c1
CCN(CC)c1ccc(/C=N/NC(=O)c2cnccn2)cc1
COc1ccc(NC(=O)c2cc(S(=O)(=O)N3CCOCC3)ccc2C)cc1S(=O)(=O)N1CCOCC1
OC[C@@H]1CN(Cc2ccc(-c3ccccc3)cc2)C[C@H](n2cnc3c(NC4CC4)ncnc32)O1
COc1ccccc1NC(=O)CSc1ccc(-c2ccccn2)nn1
COc1ccccc1N=C1SC(C(=O)Nc2cccc(Cl)c2Cl)C(N)=C1C(N)=O (stereo unspecified)
CC(C)C[C@H]1CN([C@@H](Cc2ccc(O)cc2)CN2CCC[C@H]2CN2C(=O)C(=O)NC[C@@H]2Cc2ccccc2)C(=O)C(=O)N1CC1CCCCC1
CCC(=O)N1CC2(CCN(Cc3ccc(Cl)cc3)CC2)c2c(n(C)c3cc(OC)ccc23)[C@H]1CO
COC(=O)C1=CN(c2ccc(OC)cc2OC)C(N)=C(C#N)C1c1ccccc1F (stereo unspecified)
CCCC(=O)NC(c1ccc(Cl)cc1)c1ccc2cccnc2c1O (stereo unspecified)
Cc1cccc(NC(=S)N/N=C/c2cccc(O)c2)c1C
Cc1cnc(NC(=O)c2ccc3c(c2)OCCO3)s1
Cc1cc(Br)cc(/C=N/NC(=O)c2ccc3c(c2)OCO3)c1O
O=C(Cc1ccc(Br)cc1)NCc1ccccc1
Cc1nc(N)[nH]c(=O)c1CCCNS(=O)(=O)c1ccc([N+](=O)[O-])cc1
CC(C)CN(CCCNC(=O)CN1C(=O)CSc2ccc(S(=O)(=O)N3CCOCC3)cc21)CC(C)C
CCN(CC)C(=O)c1oc2ccc(S(=O)(=O)N3CC(C)CC(C)C3)cc2c1C (stereo unspecified)
O=C(N=Nc1c(O)[nH]c2ccc(Br)cc12)c1ccccc1-n1cccc1
Cn1cccc1/C=C1\SC(=Nc2cccc(O)c2)NC1=O
Cc1ccc(C2NC(=O)c3ccccc3N2)c(C)c1 (stereo unspecified)
Cn1cc(C(=O)N/N=C/c2ccc3c(c2)OCO3)c2ccccc21
COc1cc(OC)c2c(-c3cccc(-c4cccc(N)c4)c3)cc(=O)oc2c1
CC(C)Nc1ccc(Nc2ccnc3cc4ccccc4cc23)cc1
COc1cccc(-c2ccc([C@H]3[C@@H](CO)N(C(=O)c4ccccn4)[C@H]3C#N)cc2)c1
Cc1ccccc1S(=O)(=O)N1C[C@@H]2N[C@H](C1)C2c1ccc(-c2cccc(C#N)c2)cc1 (stereo partly specified)
CCCNC(=O)N1CC2(CN(S(=O)(=O)c3cccc(OC)c3)C2)c2c(n(C)c3cc(OC)ccc23)[C@H]1CO
CN1c2ccc(-c3ccc(F)cc3)cc2[C@H]2[C@H](CCN2S(=O)(=O)c2cccc(F)c2)[C@@H]1CO
Cc1cccc(S(=O)(=O)N2C[C@H]3[C@@H](c4ccccc42)[C@H](CO)N3CC2CCCC2)c1
COc1ccc(-c2ccc3c(c2)[C@H]2[C@H](CCN2S(=O)(=O)c2ccc(OC)cc2)[C@H](CO)N3C)cc1
Cc1ccc(C)c(C2NC(=O)c3ccccc3N2)c1 (stereo unspecified)
COC(=O)CSC1=C(C#N)C(c2ccc(C)o2)CC(=O)N1 (stereo unspecified)
COc1ccccc1CNC(=O)Nc1nc(C(N)Cc2ccc(Cl)cc2)cs1 (stereo unspecified)
CN(C)CCCN(C(=O)c1ccco1)c1nc(-c2ccc(Cl)cc2)cs1
O=C(CCc1ccccc1)NCC(c1ccco1)N1CCc2ccccc21 (stereo unspecified)
CCOC(=O)c1oc2ccc(S(=O)(=O)n3nc(-c4ccccc4)cc3N)cc2c1C
Cc1ccc(C(=O)N/N=C/c2cc(Br)ccc2O)cn1
Cc1ccc(-c2ccc3c(c2)O[C@H](CN(C)Cc2ccccn2)[C@@H](C)CN([C@@H](C)CO)S3(=O)=O)cc1
O=[N+]([O-])c1ccc(N=Nc2c(Cl)cc(O)cc2Cl)cc1
COc1ccc(OC)c2[nH]c(C(=O)N/N=C/c3ccccc3O)cc12
Cc1ccc(-c2ccc3c(c2)O[C@@H](CN(C)Cc2ccccn2)[C@H](C)CN([C@H](C)CO)S3(=O)=O)cc1
Cn1c(C(=O)c2ccccc2[N+](=O)[O-])nc2ccccc21
Cc1cccc(N2CCN(S(=O)(=O)c3cc(-c4cc(C)no4)ccc3C)CC2C)c1 (stereo unspecified)
C[C@@H]1CN([C@H](C)CO)S(=O)(=O)c2ccc(-c3ccccc3)cc2O[C@H]1CN(C)Cc1ccccn1
COc1ccc(-c2ccc3c(c2)[C@H]2[C@H](CCN2S(=O)(=O)c2ccc(OC)cc2)[C@@H](CO)N3)cc1
O=C(C[C@@H]1CC[C@H]2[C@@H](COC[C@H](O)CN2Cc2ccc3c(c2)OCO3)O1)Nc1ccc(-c2ccccc2)cc1 21.4% [at 2.85 µM]
COc1cc2c(-c3ccccc3)c(C)oc2cc1/C=N/NC(N)=S
Cc1ccc(/C=N/NC(=O)c2c(-c3ccccc3)noc2C)c(O)c1
CO/N=C\CC(=O)Nc1ccc(Cl)cc1Cl
CCOc1cc(/C=N/NC(=O)N/N=C/c2ccc(O)c(OCC)c2)ccc1O
COc1ccc(C2c3ccc4ccccc4c3Oc3ncn(CCCO)c(=N)c32)cc1OC (stereo unspecified)
CCOC(=O)c1c(NC(=O)C(=O)N/N=C/c2ccccc2O)sc2c1CCCCC2
O=c1c2ccccc2oc2cc(-c3ccc4[nH]ccc4c3)ccc12
O=C(NCCOc1ccccc1F)c1cc([N+](=O)[O-])ccc1N1CCOCC1
CCOc1ccc(C(=O)COC(=O)Cc2n[nH]c(=O)c3ccccc23)cc1
CCN1C(=O)c2cccc3c(S(=O)(=O)N(C(C)=O)c4ccc(OC(C)=O)cc4)ccc1c23
O=C1c2cccc3c(O)ccc(c23)C(=O)N1c1ccc(Cl)cc1
C/C(=N\Nc1ncnc2sc(C)c(C)c12)c1ccccn1
Cn1cccc1/C=C1\SC(=Nc2ccccc2)NC1=O
CCc1cc(-c2nnn(CCC3COCCO3)c2CC)ccc1-c1cn(Cc2ccc3ccccc3c2)nn1 (stereo unspecified)
COc1cc(NC(=O)c2csc(N)n2)cc(C(=O)Nc2cccc(C(F)(F)F)c2)c1
O=C(C1CCCCC1)N1CC(=O)N2[C@@H](CO)[C@H](c3ccc(C#Cc4cccc(F)c4)cc3)[C@@H]2C1
CC1=Nc2cc(C(=O)NCC3CCCO3)ccc2Sc2ccc(C)cc21 (stereo unspecified)
COc1ccccc1NC(=S)N(Cc1ccco1)Cc1cc2cc(C)cc(C)c2[nH]c1=O
CC(=O)O[C@H]1C(=O)[C@]2(C)[C@H]([C@H](OC(=O)c3ccccc3)[C@]3(O)C[C@H](OC(=O)[C@H](O)[C@@H](NC(=O)c4ccccc4)c4ccccc4)C(C)=C1C3(C)C)[C@]1(OC(C)=O)CO[C@@H]1C[C@@H]2O
COc1cc2c(cc1OC)C(C)N(C(=O)Nc1cc(C)cc(C)c1)CC2 (stereo unspecified)
C=CCN1c2ccccc2[C@]23C[C@@H](C(=O)OC)N(C(=O)c4cccs4)C2=NC(C(=O)OC)=C(C(=O)OC)[C@H]13
C[C@H]1CN([C@@H](C)CO)C(=O)Cc2cc(NC(=O)Nc3ccc(C(F)(F)F)cc3)ccc2O[C@H]1CN(C)S(=O)(=O)c1ccccc1
O=C(N/N=C\c1c(O)ccc2ccccc12)c1cncc(Br)c1
C[C@H]1CN([C@@H](C)CO)S(=O)(=O)c2ccc(C#Cc3ccc(F)cc3)cc2O[C@H]1CN(C)C(=O)NC1CCCC1
COc1ccc(OC)c(Nc2cc(C)nc3ccc(C)cc23)c1
C[C@H]1CN([C@@H](C)CO)S(=O)(=O)c2ccc(-c3ccc(C#N)cc3)cc2O[C@@H]1CN(C)Cc1ccccn1
Oc1ccc2ccccc2c1C=NNc1ccccn1
Cc1cccc(Nc2nc(N)nc(-c3oc4ccccc4c3C)n2)c1
CCOC(=O)c1ccc(Nc2sc(C(=O)c3cccc([N+](=O)[O-])c3)c(N)c2C#N)cc1
CCc1ccc(-c2nc(C(N)=O)c3[nH]c(=O)n(-c4ccccc4OC)c3n2)cc1
Nc1sc(-c2ccccc2)cc1-c1n[nH]c(=S)n1C1CCCCC1
Cc1ccc(C)c(CSc2nc3[nH]ncc3c(=O)[nH]2)c1
